About 83,000 compounds went through this panel and 20% of them were active in at least one assay; those are over-represented in the sample as a whole.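 How to read the values: 0–100, growth inhibition (40 = 60% inhibited); 0, no net growth; -100 to 0, cell death (-40 = 40% of starting cells died; -100 = all dead).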 Unmarked numbers belong to inactive results. Activity calls are given as the source filed them. The calls were made as follows: active = growth percent below 10; inactive = the rest.
What was measured:
Assay in all cases: NCI-60 one-dose screen, 48 h (100 = growth as untreated, 0 = no growth, -100 = all killed)
Settings in all cases: 10 µM unless noted
[1] = test system: RPMI-8226 leukemia
[2] = test system: OVCAR-8 ovarian
[3] = test system: OVCAR-5 ovarian
[4] = test system: OVCAR-4 ovarian
[5] = test system: SK-OV-3 ovarian
[6] = test system: IGROV1 ovarian
[7] = test system: HS 578T breast
[8] = test system: NCI/ADR-RES ovarian
[9] = test system: T-47D breast
[10] = test system: OVCAR-3 ovarian

SMILES | growth [1] | growth [2] | growth [3] | growth [4] | growth [5] | growth [6] | growth [7] [%] | growth [8] | growth [9] | growth [10]
Cn1[nH]cc(/C=N/C(N)=O)c1=O | 105% | 105% | 102% | 106% | 110% | 124% | 109 | 108% | 104% | –
O=C(CCc1nnc2sc(-c3ccc(Cl)cc3Cl)nn12)c1nc2ccccc2[nH]1 | 2% (active) | -30.9% (active) | -52.6% (active) | -54% (active) | -52.4% (active) | 0.377% (active) | – | -0.815% (active) | -68.4% (active) | -80.6% (active)
O=C(CCc1nnc2sc(Cc3ccccc3Cl)nn12)c1nc2ccccc2[nH]1 | 94.7% | 93.7% | 105% | 94% | 99.7% | 90.9% | – | 95.9% | 78.5% | 82.5%
COc1ccc2c3c(c(OCCCN(C)C)nc2c1)-c1ccc(Cl)cc1C3=O | -17.3% (active) | -38.6% (active) | -43.3% (active) | -8.75% (active) | 55.5% | 30.8% | 68.7 | 7.12% (active) | 72.7% | -46.4% (active)
Cn1cc(-c2csc(-c3cn(C)c4ncccc34)n2)c2cc(F)cnc21 | 70.1% | 80.8% | 91.3% | 93.5% | 107% | 84% | – | 46.9% | 52.2% | 108%
NC(N)=NC(N)=NCCCc1ccccc1 | 62.6% [100 µM] | 71.1% [100 µM] | 76.3% [100 µM] | 70% [100 µM] | 67.7% [100 µM] | 53.1% [100 µM] | – | 81.2% [100 µM] | 53.7% [100 µM] | 56.9% [100 µM]
COc1ccc(C2=NNC(c3cc(Cc4ccc(O)c(C5CC(c6ccc(OC)cc6)=NN5)c4)ccc3O)C2)cc1 (configuration not stated) | 26.9% | 28.8% | 112% | 58.3% | 93.9% | 35.5% | 43 | 33.7% | 50.3% | 68.6%
COc1cc2cn3c4ccc(O)cc4nc(N)c3c2cc1OC | 19.9% | 29.6% | 45.3% | 38.7% | 27.2% | 33.9% | – | 42.4% | 12.5% | 1.25% (active)
C=Cc1nn2c(CCC(=O)c3nc4ccccc4[nH]3)nnc2s1 | 110% | 108% | 102% | 110% | 106% | 106% | – | 100% | 106% | 107%
Cc1cc2cn3c4cccnc4[nH]c(=O)c3c2cc1C | -5.48% (active) | -46.1% (active) | 92.9% | 47.9% | 81% | 65% | – | 9.65% (active) | -21.3% (active) | 29.5%

— PubChem BioAssay (NCI)
